Measurements published in PubChem BioAssay (NCATS).
Inconclusive results are not listed. Entries that show only a call come without a potency. Calls of active or inactive are those of the source. Unless noted, calls come from the whole dose curve; as a rule, active = well fitted curve in the direction sought with a large enough effect; inconclusive = small, poorly fitted or top-dose-only effect, or another doubt; inactive = no such curve, though single readings can be large; an effect the other way counts as inactive or inconclusive.

Legend:
[1] = qHTS assay for small molecule agonists of retinoid X receptor alpha signaling (AID 588544; calls by dose curve); conditions: HEK293T RXRa-UAS-bla, beta-lactamase reporter, 18 h; 530 nm emission
[2] = biological target: Retinoic acid receptor RXR-alpha (Homo sapiens) (UniProt P19793); assay: as above; conditions: HEK293T RXRa-UAS-bla, beta-lactamase reporter, 18 h; series mostly up to 76.7 µM
Sequence of Retinoic acid receptor RXR-alpha (Homo sapiens) (P19793 whole entry, looked up): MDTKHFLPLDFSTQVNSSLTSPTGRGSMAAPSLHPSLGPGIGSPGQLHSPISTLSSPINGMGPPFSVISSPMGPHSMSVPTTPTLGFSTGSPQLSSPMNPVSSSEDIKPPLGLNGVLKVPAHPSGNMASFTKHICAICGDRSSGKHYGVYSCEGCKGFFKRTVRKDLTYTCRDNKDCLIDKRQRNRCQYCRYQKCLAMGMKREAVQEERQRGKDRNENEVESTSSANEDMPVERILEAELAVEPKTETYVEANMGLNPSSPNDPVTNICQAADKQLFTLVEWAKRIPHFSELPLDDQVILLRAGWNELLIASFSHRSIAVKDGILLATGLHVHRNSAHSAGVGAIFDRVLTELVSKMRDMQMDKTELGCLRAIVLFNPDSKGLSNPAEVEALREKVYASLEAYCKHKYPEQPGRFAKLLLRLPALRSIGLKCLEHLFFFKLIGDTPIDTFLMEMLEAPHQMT

[3] = biological target: Thyroid hormone receptor beta (Homo sapiens) (UniProt P10828); assay: qHTS assay for small molecule agonists of thyroid hormone receptor beta signaling (AID 588545; calls by dose curve); conditions: TR-UAS-bla GripTite HEK 293, beta-lactamase ratio, agonist mode, 18 h, percent of T3 response, DMSO as zero; series mostly up to 76.7 µM
Sequence of Thyroid hormone receptor beta (Homo sapiens) (P10828 whole entry, looked up): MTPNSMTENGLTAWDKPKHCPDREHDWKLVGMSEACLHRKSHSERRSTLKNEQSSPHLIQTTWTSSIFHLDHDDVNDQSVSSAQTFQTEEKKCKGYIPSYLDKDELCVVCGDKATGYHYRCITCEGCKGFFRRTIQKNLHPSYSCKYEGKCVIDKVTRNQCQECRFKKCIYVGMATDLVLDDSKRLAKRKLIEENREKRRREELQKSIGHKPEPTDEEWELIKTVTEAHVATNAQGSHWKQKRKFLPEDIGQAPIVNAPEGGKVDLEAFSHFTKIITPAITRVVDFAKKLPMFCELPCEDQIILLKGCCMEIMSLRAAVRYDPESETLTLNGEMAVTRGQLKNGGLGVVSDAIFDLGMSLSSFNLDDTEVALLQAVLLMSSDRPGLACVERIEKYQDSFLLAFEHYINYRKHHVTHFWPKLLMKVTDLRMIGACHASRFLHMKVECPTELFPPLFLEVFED
Summary of the method: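 HEK 293 TR-UAS-bla; agonist mode; 18 hrs, 37 C; CCF4, ex 405/em 460 and 530 nm; norm. T3 10 nM = 100%, DMSO = 0%; Hill fit → EC50, efficacy.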

[4] = biological target: Thyroid hormone receptor beta (Homo sapiens) (UniProt P10828); assay: qHTS assay for small molecule antagonists of thyroid hormone receptor beta signaling (AID 588547; active = well fitted inhibition curve with a large enough effect in the signal ratio, with a control signal flat, not every such curve was filed as active; the % refers to the signal ratio;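 note: cells stimulated with 0.4 nM T3 agonist during compound exposure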); conditions: TR-UAS-bla HEK293, beta-lactamase ratio, antagonist mode, 18 h
Summary of the method: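 TR-UAS-bla GripTite HEK293 cells in 2% charcoal/dextran FBS medium; compounds 0.59 nM to 92 uM with T3 at 0.4nM final, 18 h at 37 C. Beta-lactamase read by CCF4 fluorescence (460/530 nm); Hill fits gave IC50 and efficacy.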

[5] = biological target: Voltage-gated inwardly rectifying potassium channel KCNH2 (Homo sapiens) (UniProt Q12809); assay: qHTS Assay for Small Molecule Inhibitors of the Human hERG Channel Activity (AID 588834); conditions: U2OS BacMam hERG, FluxOR thallium flux fluorescence; series mostly up to 92.2 µM;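 note: lower thallium flux fluorescence means stronger hERG block; nearly all actives have a fitted effect of over 50% in size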; note: potency is the fitted concentration of half-maximal effect
Sequence of Voltage-gated inwardly rectifying potassium channel KCNH2 (Homo sapiens) (Q12809 whole entry, looked up): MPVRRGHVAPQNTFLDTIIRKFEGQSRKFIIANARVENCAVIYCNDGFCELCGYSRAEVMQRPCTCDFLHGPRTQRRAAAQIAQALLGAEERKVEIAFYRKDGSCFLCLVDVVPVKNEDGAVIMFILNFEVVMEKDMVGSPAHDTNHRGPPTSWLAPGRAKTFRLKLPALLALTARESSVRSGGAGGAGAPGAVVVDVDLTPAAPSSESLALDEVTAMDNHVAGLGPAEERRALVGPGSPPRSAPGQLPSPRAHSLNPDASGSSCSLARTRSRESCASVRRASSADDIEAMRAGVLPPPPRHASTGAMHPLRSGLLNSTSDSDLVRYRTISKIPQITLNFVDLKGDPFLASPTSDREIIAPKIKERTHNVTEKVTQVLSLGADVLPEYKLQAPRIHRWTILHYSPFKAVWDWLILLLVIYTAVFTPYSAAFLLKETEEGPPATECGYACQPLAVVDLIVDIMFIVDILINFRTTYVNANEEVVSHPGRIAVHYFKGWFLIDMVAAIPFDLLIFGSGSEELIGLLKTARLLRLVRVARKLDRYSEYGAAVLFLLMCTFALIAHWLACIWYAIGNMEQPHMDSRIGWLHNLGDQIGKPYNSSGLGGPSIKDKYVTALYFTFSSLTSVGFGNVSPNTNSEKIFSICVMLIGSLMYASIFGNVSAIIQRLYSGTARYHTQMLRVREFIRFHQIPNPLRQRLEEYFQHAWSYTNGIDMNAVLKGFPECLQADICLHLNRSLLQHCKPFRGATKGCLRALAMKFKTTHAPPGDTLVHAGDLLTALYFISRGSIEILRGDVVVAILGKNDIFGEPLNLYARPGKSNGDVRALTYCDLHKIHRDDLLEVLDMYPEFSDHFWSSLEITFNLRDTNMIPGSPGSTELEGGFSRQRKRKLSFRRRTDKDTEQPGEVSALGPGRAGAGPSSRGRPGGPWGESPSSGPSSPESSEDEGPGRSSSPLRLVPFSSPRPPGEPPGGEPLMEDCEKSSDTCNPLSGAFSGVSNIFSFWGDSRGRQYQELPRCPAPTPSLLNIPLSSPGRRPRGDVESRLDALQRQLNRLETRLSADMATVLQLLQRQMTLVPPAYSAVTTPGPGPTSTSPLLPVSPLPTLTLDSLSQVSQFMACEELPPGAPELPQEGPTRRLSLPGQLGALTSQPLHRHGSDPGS
Summary of the method: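 hERG-BacMam U2OS, 2000 cells/well; 0.7X FluxOR loading 1 hr RT dark; cpd ~10 min 37 °C; stim buffer; FDSS fluorescence 2 min @ 1 s; AC50 Hill fit.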

[6] = qHTS assay for small molecule activators of the nuclear factor-kappa B (NF-kB) signaling pathway (AID 651749; active = well fitted activation curve with a large enough effect in the signal ratio; the % refers to the signal ratio); conditions: NF-kB-bla ME-180 cells, beta-lactamase FRET ratio, 16 h; stronger effect = higher value
Summary of the method: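 Incubation lasted 16 hr at 37C in 5% CO2 after 23 nL compound addition to ME-180 NF-kB-bla cells. Activation appears as beta-lactamase-mediated FRET loss.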

[7] = qHTS assay for small molecule disruptors of the mitochondrial membrane potential - 1 hr assay (AID 651754; calls by dose curve; note: nearly all actives have a fitted effect of over 35% in size); conditions: series mostly up to 92.2 µM
Summary of the method: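 Steps: seed HepG2 cells and let attach overnight; pin-transfer compound or vehicle; incubate 1 hr at 37C; add Mito-MPS dye for 30 min; read two-channel fluorescence for monomer and aggregate forms.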

[8] = qHTS assay for small molecule disruptors of the mitochondrial membrane potential - 5 hr assay (AID 651755; calls by dose curve; note: nearly all actives have a fitted effect of over 40% in size); conditions: JC-1-type ratio dye; series mostly up to 92.2 µM
Summary of the method: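 HepG2 cells (2,000/well), attached overnight, exposed to compound 5 hr at 37C, then Mito-MPS dye 30 min. Fluorescence read for monomers (490/535 nm) and aggregates (540/590 nm).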

[9] = biological target: Tumor necrosis factor (Homo sapiens) (UniProt P01375); assay: qHTS assay to identify small molecules that stimulate Tumor Necrosis Factor-alpha (TNF-alpha) secretion (AID 651757; active = well fitted curve in the direction sought with a large enough effect in the signal ratio; the % refers to the signal ratio); conditions: Human cells, HTRF 665/615 ratio; series mostly up to 92.2 µM
Sequence of Tumor necrosis factor (Homo sapiens) (P01375 whole entry, looked up): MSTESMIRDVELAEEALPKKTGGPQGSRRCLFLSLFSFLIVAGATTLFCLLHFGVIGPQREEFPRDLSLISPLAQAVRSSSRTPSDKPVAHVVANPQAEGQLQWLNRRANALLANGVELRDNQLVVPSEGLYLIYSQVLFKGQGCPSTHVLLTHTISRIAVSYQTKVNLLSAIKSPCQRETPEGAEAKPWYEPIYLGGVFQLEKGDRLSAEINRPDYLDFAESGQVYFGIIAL
Summary of the method: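 Secreted TNF-alpha from compound-treated THP-1 cells (17 hrs, 37 C) was quantified with a homogeneous time-resolved fluorescence antibody assay.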

[10] = qHTS assay for environmental chemicals that activate the Aryl hydrocarbon Receptor (AhR) signaling pathway (AID 651777); conditions: 1A2-DRE human hepatoma cells, luciferase, 24 h; activation: stronger effect = higher value; note: nearly all actives have a fitted effect of over 15% in size
Summary of the method: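 Following a 24 hr incubation with test chemicals at 37 C and 5% CO2, 1A2-DRE human hepatoma cells received One-Glo reagent; after 30 min at room temperature, luciferase output reflected CYP1A2 induction via AhR.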

[11] = biological target: Nuclear receptor ROR-gamma (Homo sapiens) (UniProt P51449); assay: qHTS assay for small molecule antagonists of the retinoid-related orphan receptor gamma (ROR-gamma) signaling pathway (AID 651802); conditions: ROR-gamma antagonist cell reporter assay; series mostly up to 92.2 µM;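 note: CHO cells with doxycycline-induced ROR-gamma expression; nearly all actives have a fitted effect of over 60% in size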
Sequence of Nuclear receptor ROR-gamma (Homo sapiens) (P51449 whole entry, looked up): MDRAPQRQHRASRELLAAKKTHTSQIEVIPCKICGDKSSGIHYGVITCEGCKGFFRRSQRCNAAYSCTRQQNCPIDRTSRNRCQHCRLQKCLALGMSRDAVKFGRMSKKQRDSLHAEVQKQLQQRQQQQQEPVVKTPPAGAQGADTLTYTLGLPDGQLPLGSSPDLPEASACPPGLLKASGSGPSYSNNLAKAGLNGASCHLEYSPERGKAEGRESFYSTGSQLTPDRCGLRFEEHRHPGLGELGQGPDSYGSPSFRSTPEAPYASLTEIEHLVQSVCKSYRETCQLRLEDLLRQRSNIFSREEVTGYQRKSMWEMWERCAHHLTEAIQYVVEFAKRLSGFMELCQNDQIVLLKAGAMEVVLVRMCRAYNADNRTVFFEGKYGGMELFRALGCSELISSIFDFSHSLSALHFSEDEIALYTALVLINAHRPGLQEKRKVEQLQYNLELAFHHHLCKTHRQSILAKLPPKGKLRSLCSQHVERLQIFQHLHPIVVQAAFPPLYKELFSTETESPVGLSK
Summary of the method: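 Antagonism is scored as a fall in luminescence from a RORE-luciferase reporter in CHO cells expressing ROR under a TET-inducible promoter, measured 16hr after doxycycline induction in the presence of compound.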

[12] = qHTS assay for small molecule agonists of the antioxidant response element (ARE) signaling pathway measured by Nrf2-dependant transcriptional activity (AID 720636; active = well fitted curve in the direction sought with a large enough effect in the repeat runs; an effect the other way counts as inactive or inconclusive;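 note: HepG2 cells with an ARE-driven luciferase reporter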); conditions: ARE-luc HepG2, Nrf2 luciferase reporter, 16 h; series mostly up to 92.4 µM
Summary of the method: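 ONE-Glo luminescence, read 30 min after reagent addition at room temperature, reflected ARE reporter activity in HepG2 cells that had been incubated with compound for 16 hr at 37 C in 1% dialyzed FBS.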

[13] = qHTS assay for small molecule antagonists of the retinoid-related orphan receptor gamma (ROR-gamma) signaling pathway - cell viability counter screen (AID 720652; active = well fitted curve in the direction sought with a large enough effect in the repeat runs; an effect the other way counts as inactive or inconclusive;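 note: CHO reporter cells with doxycycline-induced ROR-gamma expression; compound exposure lasted 16 hr before ATP read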); conditions: RORgamma reporter cell line viability counter screen; series mostly up to 92.2 µM
Summary of the method: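 Cytotoxicity is quantified via intracellular ATP (CellTiter-Glo luminescence) in doxycycline-induced CHO ROR response element-luciferase reporter cells treated with compound for 16 hr at 37 C, 5% CO2.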

[14] = qHTS assay for small molecule agonists of the antioxidant response element (ARE) signaling pathway measured by Nrf2-dependant transcriptional activity - cell viability counter screen (AID 720653; active = well fitted curve in the direction sought with a large enough effect in the repeat runs; an effect the other way counts as inactive or inconclusive); conditions: ARE-bla HepG2 viability, CellTiter-Glo ATP luminescence, 16 h; stronger effect = lower value
Summary of the method: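 ARE-bla HepG2 cells treated with compounds for 16 h at 37C; this counter screen measures viability as intracellular ATP by CellTiter-Glo luminescence after 30 min at room temperature.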

[15] = qHTS assay for small molecule activators of the p53 signaling pathway (AID 651743; active = well fitted activation curve with a large enough effect in the signal ratio, not every such curve was filed as active; the % refers to the signal ratio); conditions: HCT-116 p53RE-bla, beta-lactamase FRET ratio, 16 h; stronger effect = higher value
Summary of the method: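 HCT-116 p53RE-bla, 4,000 cells/well; 5 h settle; cpd/DMSO 16 h, 37 C; LiveBLAzer B/G 2 h RT; fluorescence intensity.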

[16] = biological target: Peroxisome proliferator-activated receptor alpha (Homo sapiens) (UniProt Q07869); assay: qHTS assay for small molecule agonists of the peroxisome proliferator-activated receptor alpha (PPARalpha) signaling pathway (AID 651778); conditions: PathHunter PPARalpha complementation, chemiluminescence, 6 h; stronger effect = higher value
Sequence of Peroxisome proliferator-activated receptor alpha (Homo sapiens) (Q07869 whole entry, looked up, the tested form may be a part): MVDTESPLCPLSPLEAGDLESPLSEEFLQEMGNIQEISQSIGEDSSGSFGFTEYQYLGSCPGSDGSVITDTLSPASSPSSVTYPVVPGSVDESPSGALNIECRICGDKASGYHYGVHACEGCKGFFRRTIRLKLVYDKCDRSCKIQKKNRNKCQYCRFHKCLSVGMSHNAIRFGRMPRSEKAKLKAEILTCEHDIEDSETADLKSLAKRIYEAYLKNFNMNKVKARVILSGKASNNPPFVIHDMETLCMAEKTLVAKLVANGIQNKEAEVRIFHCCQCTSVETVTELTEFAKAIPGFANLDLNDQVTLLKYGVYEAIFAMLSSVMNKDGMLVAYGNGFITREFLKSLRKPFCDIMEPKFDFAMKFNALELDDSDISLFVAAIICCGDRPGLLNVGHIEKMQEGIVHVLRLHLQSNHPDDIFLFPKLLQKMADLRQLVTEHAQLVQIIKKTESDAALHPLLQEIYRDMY
Summary of the method: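 Enzyme-fragment complementation assay in which ligand-bound PPARalpha translocates and forms an active enzyme that generates chemiluminescence. Cells were plated overnight, exposed to compound for 6 hr at 37 C, and then given detection reagent for 60 min at room temperature.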

[17] = qHTS assay for small molecule agonists of the antioxidant response element (ARE) signaling pathway (AID 651741; active = well fitted activation curve with a large enough effect in the signal ratio; the % refers to the signal ratio); conditions: HepG2 ARE-bla reporter, beta-lactamase FRET ratio, 16 h; series mostly up to 96 µM
Summary of the method: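 HepG2 ARE-bla cells plated at 2,000 cells/well and incubated 5 h at 37 C/5% CO2 received 23 nL compound in DMSO. After 16 h at 37 C, LiveBLAzer B/G FRET substrate was applied for 2 h at room temperature and fluorescence read.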

[18] = qHTS assay to identify small molecules that stimulate interleukin-8 (IL-8) secretion (AID 651758; active = well fitted activation curve with a large enough effect in the signal ratio; the % refers to the signal ratio); conditions: HTRF ratio (665/615); series mostly up to 92.2 µM
Summary of the method: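 THP-1 cells (2000/well) exposed to compound 16 h at 37 C; secreted IL-8 then detected by HTRF with cryptate- and XL665-labelled anti-IL-8 antibody pair after 1-3 h at room temperature.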

[19] = qHTS assay for small molecule antagonists of retinoid X receptor alpha signaling (AID 588546; active = well fitted inhibition curve with a large enough effect in the signal ratio, with a control signal flat, not every such curve was filed as active; the % refers to the signal ratio;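 note: cells stimulated with 9-cis-retinoic acid as agonist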); conditions: HEK293T RXRa-UAS-bla, beta-lactamase ratio, antagonist mode; measured here: W530 green channel, cytotoxicity proxy
Summary of the method: (§1)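 Beta-lactamase reporter inhibition, read as CCF4 fluorescence ratio (ex 405, em 460/530 nm) after 2 h at RT. HEK293T UAS-bla cells, 2500/well, were stimulated with 9-cis-RA at 500 or 100 nM final alongside test compound for 18 h at 37 C.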

[20] = biological target: Retinoic acid receptor RXR-alpha (Homo sapiens) (UniProt P19793); assay: as above; conditions: HEK293T RXRa-UAS-bla, beta-lactamase ratio, antagonist mode
Summary of the method: as §1

| SMILES | max response [1] [%] | outcome [2] | outcome [3] | activity change % (negative = inhibition) [4] | Potency [5] | activation [6] | Potency [7] | Potency [8] | Potency [9] | activation [10] | Potency [11] | outcome [12] | Potency [13] | max response [14] | activation [15] | max response [16] | Potency [17] | Potency [18] | max response [19] [%] | max response [20] |
| --- | --- | --- | --- | --- | --- | --- | --- | --- | --- | --- | --- | --- | --- | --- | --- | --- | --- | --- | --- | --- |
| CCCCCCCCCCCCOCC1CO1 (configuration not stated) | 6.34 | inactive | inactive | -4.18% (inactive) | inactive | -0.615% (inactive) | inactive | inactive | inactive | 0.152% (inactive) | inactive | inactive | inactive | 2.47% (inactive) | – | – | – | – | – | – |
| CCOC(=O)C(C)C(C)=O (configuration not stated) | -14.3 | inactive | inactive | 2.26% (inactive) | – | – | inactive | inactive | inactive | 0.277% (inactive) | – | inactive | inactive | -7.43% (inactive) | 6.52% (inactive) | -3.29% (inactive) | – | – | – | – |
| CCOc1ccc(NC(C)=O)cc1N | 3.78 | inactive | inactive | 2.46% (inactive) | inactive | -1.6% (inactive) | inactive | inactive | – | – | inactive | inactive | inactive | – | -6.53% (inactive) | -2.02% (inactive) | inactive | inactive | – | – |
| Cc1cccc2cccnc12 | -2.92 | inactive | inactive | -0.45% (inactive) | inactive | – | inactive | inactive | inactive | -0.26% (inactive) | inactive | inactive | inactive | -7.04% (inactive) | -4.27% (inactive) | 3.59% (inactive) | – | – | – | – |
| COc1cccc(N)c1 | 15.1 | inactive | inactive | -9.05% (inactive) | inactive | – | – | – | inactive | – | – | inactive | inactive | 10.6% (inactive) | -3.72% (inactive) | -3.67% (inactive) | – | – | – | – |
| CC(=O)C1(C)CC2=C(CCCC2(C)C)CC1C (configuration not stated) | -9.8 | inactive | – | -1.03% (inactive) | 15.8 µM (active) | – | – | – | inactive | -1.01% (inactive) | inactive | inactive | inactive | 5.61% (inactive) | -2.14% (inactive) | -0.376% (inactive) | inactive | – | -2.18 | 25.5% (inactive) |
| CNc1ccccc1 | -0.986 | inactive | – | -1.47% (inactive) | inactive | -1.25% (inactive) | inactive | inactive | inactive | 1.11% (inactive) | inactive | inactive | inactive | -0.57% (inactive) | 2.04% (inactive) | -7.07% (inactive) | inactive | inactive | -0.675 | 29.8% (inactive) |
